# Assays:
# Experiment in all cases: thermal shift delta Tm vs DMSO control; higher = stronger stabilization (binding)
# Details in all cases: 12.5 µM; protein concentration 2 µM
# LOC_OS01G57100-cb003 = test system: LOC_OS01G57100-cb003
# Summary of the method: (§1)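 The melting temperature shift given here is a triplicate mean, measured against protein that received only DMSO. Melting temperatures came from Boltzmann fits of differential scanning fluorimetry data on E. coli-expressed, purified rice kinase domain constructs. Each 19.5 μl well contained 2 μM kinase, 100 mM potassium phosphate pH 7.5, 150 mM NaCl, 10% glycerol, 5 × SYPRO Orange and compound in DMSO. Plates were scanned from 25°C to 95°C at 0.05°C/s.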
# LOC_OS01G60330-cb001 = test system: LOC_OS01G60330-cb001
# Summary of the method: as §1
# LOC_OS01G60700-cb002 = test system: LOC_OS01G60700-cb002
# Summary of the method: as §1
# LOC_OS01G63280-cb003 = test system: LOC_OS01G63280-cb003
# Summary of the method: as §1
# LOC_OS01G67340-cb003 = test system: LOC_OS01G67340-cb003
# Summary of the method: as §1
# LOC_OS01G70970-cb002 = test system: LOC_OS01G70970-cb002
# Summary of the method: as §1
# LOC_OS02G07810-cb001 = test system: LOC_OS02G07810-cb001
# Summary of the method: as §1
# LOC_OS02G08530-cb003 = test system: LOC_OS02G08530-cb003
# Summary of the method: as §1
# LOC_OS02G14120-cb001 = test system: LOC_OS02G14120-cb001
# Summary of the method: as §1
# LOC_OS02G17970-cb001 = test system: LOC_OS02G17970-cb001
# Summary of the method: as §1
SMILES,thermal shift delta Tm (LOC_OS01G57100-cb003),thermal shift delta Tm (LOC_OS01G60330-cb001),thermal shift delta Tm (LOC_OS01G60700-cb002),thermal shift delta Tm (LOC_OS01G63280-cb003),thermal shift delta Tm (LOC_OS01G67340-cb003),thermal shift delta Tm (LOC_OS01G70970-cb002),thermal shift delta Tm (LOC_OS02G07810-cb001),thermal shift delta Tm (LOC_OS02G08530-cb003),thermal shift delta Tm (LOC_OS02G14120-cb001),thermal shift delta Tm (LOC_OS02G17970-cb001)
CNC(=O)c1cc(Oc2ccc(NC(=O)Nc3ccc(Cl)c(C(F)(F)F)c3)c(F)c2)ccn1 [Regorafenib (BAY 73-4506)],0.31 °C,0.62 °C,0.77 °C,1.71 °C,-0.62 °C,0.36 °C,0.73 °C,0.93 °C,-0.11 °C,0.55 °C
CSc1cccc(Nc2ncc3cc(-c4c(Cl)cccc4Cl)c(=O)n(C)c3n2)c1,1.54 °C,0.88 °C,0.94 °C,0.6 °C,0.72 °C,0.3 °C,0.11 °C,0.12 °C,0.99 °C,-0.06 °C
Cc1cc(NC(=O)c2cccc(NC(=O)/C=C/CN(C)C)c2)ccc1Nc1nccc(-c2cccnc2)n1,1.86 °C,0.94 °C,1.77 °C,0.92 °C,0.69 °C,1.62 °C,1.46 °C,1.8 °C,0.95 °C,1.45 °C
N#CCNC(=O)c1ccc(-c2ccnc(Nc3ccc(N4CCOCC4)cc3)n2)cc1 [Momelotinib (CYT387)],1.85 °C,6.73 °C,1.01 °C,0.32 °C,1.56 °C,0.41 °C,0.78 °C,1.72 °C,9.13 °C,0.53 °C
C=CC(=O)Nc1cc(Nc2nccc(-c3cn(C)c4ccccc34)n2)c(OC)cc1N(C)CCN(C)C [Osimertinib (AZD9291)],-0.15 °C,1.07 °C,1.16 °C,0.43 °C,0.42 °C,0.32 °C,0.03 °C,3.79 °C,3.74 °C,-0.32 °C
NC1(Cc2ccc(Cl)cc2)CCN(c2ncnc3[nH]ccc23)CC1,2.25 °C,2.06 °C,0.71 °C,0.51 °C,0.58 °C,0.53 °C,0.47 °C,1.24 °C,1.88 °C,0.79 °C
O=C1NC(=O)/C(=C/c2ccc(-c3ccc(F)cc3O)o2)S1,4.13 °C,9.64 °C,1.12 °C,23.4 °C,5.05 °C,4.18 °C,2.79 °C,1.57 °C,2.56 °C,1.7 °C
Cn1ncc(Cl)c1-c1cc(C(=O)N[C@H](CN)Cc2cccc(F)c2)sc1Cl,0.79 °C,0.75 °C,0.77 °C,0.1 °C,0.54 °C,0.15 °C,0.41 °C,0.69 °C,1.31 °C,0.56 °C
Cc1c(NC(=O)c2ccc(C(C)(C)C)cc2)cccc1-c1cn(C)c(=O)c(Nc2ccc(C(=O)N3CCOCC3)cc2)n1,1.59 °C,0.51 °C,1.36 °C,0.36 °C,-0.03 °C,0.22 °C,0.9 °C,0.31 °C,0 °C,0.66 °C
CC(C)NC(=O)COc1cccc(-c2nc(Nc3ccc4[nH]ncc4c3)c3ccccc3n2)c1,1.14 °C,12.3 °C,0.68 °C,0.55 °C,0.91 °C,0.76 °C,1.23 °C,1.03 °C,2.71 °C,1.76 °C
O=C(O)c1ccc(Nc2ncc3c(n2)-c2ccc(Cl)cc2C(c2c(F)cccc2F)=NC3)cc1,0.51 °C,0.82 °C,0.64 °C,-0.31 °C,-0.46 °C,0.46 °C,0.3 °C,0.39 °C,0.88 °C,0.07 °C
"CO[C@H]1C[C@@H]2CC[C@@H](C)[C@@](O)(O2)C(=O)C(=O)N2CCCC[C@H]2C(=O)O[C@H]([C@H](C)C[C@@H]2CC[C@@H](OP(C)(C)=O)[C@H](OC)C2)CC(=O)[C@H](C)/C=C(\C)[C@@H](O)[C@@H](OC)C(=O)[C@H](C)C[C@H](C)/C=C/C=C/C=C/1C [Ridaforolimus (Deforolimus, MK-8669)]",0.89 °C,1.16 °C,0.84 °C,0.17 °C,-0.64 °C,0.14 °C,0.4 °C,0.57 °C,0.4 °C,0.27 °C
CCc1nc(C(N)=O)c(Nc2ccc(N3CCC(N4CCN(C)CC4)CC3)c(OC)c2)nc1NC1CCOCC1 [Gilteritinib (ASP2215)],4.25 °C,11.5 °C,1.96 °C,1.07 °C,4.03 °C,5.09 °C,1.35 °C,5.51 °C,13.1 °C,1.65 °C
COc1cc2ncnc(Oc3ccc(CC(=O)Nc4cnn(C(C)C)c4)cc3)c2cc1OC,0.71 °C,0.05 °C,1.1 °C,0.13 °C,-0.21 °C,0.47 °C,0.52 °C,0.53 °C,0.06 °C,0.84 °C
CC1Oc2cc(cnc2N)-c2c(nn(C)c2C#N)CN(C)C(=O)c2ccc(F)cc21 (stereo not given),3.37 °C,0.4 °C,0.4 °C,0.16 °C,0.4 °C,0.35 °C,-0.27 °C,2.75 °C,6.77 °C,0.31 °C
C=CC(=O)Nc1cccc(Nc2nc(Nc3ccc(OCCOC)cc3)ncc2F)c1,1.56 °C,8.86 °C,1.84 °C,0.22 °C,0.42 °C,1.81 °C,0.8 °C,3.49 °C,9.32 °C,0.13 °C
COCC(=O)NC/C=C/c1ccc2ncnc(Nc3ccc(Oc4ccc(C)nc4)c(C)c3)c2c1,-0.71 °C,0.77 °C,0.69 °C,-0.33 °C,-0.68 °C,0.44 °C,0.15 °C,0.52 °C,-0.57 °C,-0.14 °C
COc1cc(N2CCC(N)CC2)ccc1Nc1ncc(Cl)c(-c2c[nH]c3ccccc23)n1,5.66 °C,7.59 °C,2.23 °C,0.87 °C,0.6 °C,6.87 °C,1.19 °C,7.02 °C,9.17 °C,1.36 °C
Cc1nc2ccc(-n3ncc(C(=O)c4cc5ccccc5[nH]4)c3N)cc2[nH]1,-0.72 °C,2.34 °C,-0.42 °C,1.52 °C,2.11 °C,0.1 °C,0.91 °C,1.17 °C,0.03 °C,1.37 °C

# From the supplement of paper PMC9694430
